High-throughput results as filed in PubChem BioAssay.
A selection: hits, their analogues and other compounds. The true share with any hit is near 4.6%.
TRHR ag: agonists of human TRH receptor; P34981; TRHR cells, calcium flux fluo-8, FDSS agonist mode; hit rate 0.18% among 360,000; activation, % at 2 µM
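Read-out: compound-evoked intracellular calcium rise in TRHR cells, fluo-8 dye, kinetic FDSS fluorescence at 1 s/cycle following a 10-cycle baseline. Cells cultured overnight before dye loading (30 min–1.5 h, RT).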
D1 potentiator: potentiators of human D1 dopamine receptor; P21728; HEK293 TREx D1 cells, calcium flux, dopamine EC20 potentiation; potentiation, % at 10 µM; hit rate 0.036% among 360,000; in the data active = potentiation above about 30%
Target sequence (P21728 whole entry, looked up): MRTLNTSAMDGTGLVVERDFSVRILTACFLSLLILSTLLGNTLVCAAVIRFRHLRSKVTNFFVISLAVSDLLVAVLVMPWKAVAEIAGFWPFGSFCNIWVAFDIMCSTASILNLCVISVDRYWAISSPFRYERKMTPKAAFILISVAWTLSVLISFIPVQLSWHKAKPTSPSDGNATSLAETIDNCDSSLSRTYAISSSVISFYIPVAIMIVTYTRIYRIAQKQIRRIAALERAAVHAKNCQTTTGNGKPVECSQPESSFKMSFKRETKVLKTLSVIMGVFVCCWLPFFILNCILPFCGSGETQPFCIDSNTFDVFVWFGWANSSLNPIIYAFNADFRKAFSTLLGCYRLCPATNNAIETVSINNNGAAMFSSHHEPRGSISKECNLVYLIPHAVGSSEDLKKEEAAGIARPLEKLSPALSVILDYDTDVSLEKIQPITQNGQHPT
TRHR enhancer: allosterically enhances the human TRH receptor. P34981. TRHR cells, fluo-8 calcium fluorescence, EC20 TRH enhancement. enhancement, % at 2 µM. hit rate 0.66% among 360,000; in the data active = enhancement above about 30%
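Enhancer read-out: after compound pinning and an initial kinetic agonist-mode read, an EC20 of TRH (10 nM final) was injected and fluo-8 calcium signal (Ex 480/Em 530) followed at 1 s/cycle for 100 cycles in TRHR-expressing cells.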
D1 ag: agonists of human D1 dopamine receptor. P21728. HEK293 T-REx D1 cells, calcium flux, agonist mode. activation, % at 2 µM. hit rate 1% among 360,000
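Tetracycline-induced HEK293 TREx D1 cells, force-coupled to calcium signalling, were dye-loaded with a no-wash calcium kit. Compound was pin-added after a 10 s baseline. Fluorescence was read kinetically at 1 cycle/s for 180 s, with calcium rises flagged as agonism.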
Epigenetic derep: epigenetic control regulation, reporter derepression. murine LDR cells, GFP reporter derepression, 30 h. Potency, µM (titrated, usually from 53.9 µM), hits mostly activators. AID 1865. hit rate 0.2% among 280,000; active = well fitted activation curve with a large enough effect; also: nearly all actives have a fitted effect of over 60% in size
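Readout is the number of GFP-expressing murine LDR cells, counted by cytometry following washing. Cells were treated with compound for 30 h at 37 C; the stably integrated CMV-GFP locus is normally silent.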
D1 antagonist: antagonists of human D1 dopamine receptor. P21728. HEK293 TREx D1 cells, calcium flux, dopamine EC80; active compounds read low. activity change, negative = inhibition, % at 10 µM. hit rate 3.2% among 360,000; in the data active = activity change below about -30%
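Allosteric or orthosteric antagonism assessed as attenuation of the calcium response to EC80 dopamine, added 180 s after compound, in induced HEK293 Trex D1 cells loaded with no-wash calcium dye.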
Numbers stand for hits; . = inactive; / = no result given. Rule as the data show it, unless noted: active = activation above about 30%; inactive = the rest.

SMILES	TRHR ag	D1 potentiator	TRHR enhancer	D1 ag	Epigenetic derep	D1 antagonist
COc1cc(NC(=O)c2cccs2)c(OC)cc1NC(=O)Nc1ccc(F)cc1	.	.	.	.	/	-45
Cc1cc(C)cc(N2CC(c3nc(-c4ccccc4C)no3)CC2=O)c1 (centres undefined)	.	.	.	.	.	.
O=C(COc1ccccc1-c1ccccc1)N/N=C/c1cccc2ccccc12	.	.	.	.	.	.
O=C(CSc1ncnc2sccc12)Nc1ccccc1F	.	.	.	.	.	.
CCN(CC(=O)NCc1cccs1)C(=O)/C=C/c1ccc(OC)cc1OC	.	.	.	.	/	.
O=C(CSCc1ccccc1)N/N=C/c1cc2c(cc1Br)OCO2	.	.	.	.	.	.
CCN(C(=O)c1cc2c(=O)oc3ccc(C)cc3c2s1)c1ccccc1F	.	.	.	.	.	.
COc1cc(C2CC(=O)N(Cc3ccc(F)cc3)c3ccccc3S2)cc(OC)c1OC (centres undefined)	.	.	.	.	.	.
COc1cc(Cl)c(C)cc1NC(=O)C1CCCN(c2ncnc3onc(-c4ccc(F)cc4)c23)C1 (centres undefined)	.	.	.	.	.	.
c1ccc(-c2nc(N3CCNCC3)nc3ccccc23)cc1	.	.	.	34	.	.
CCCCc1cc(=O)oc2c(CN3CCCC3)c(O)c(Cl)cc12	.	.	.	.	.	-33.0
Cc1ccc(-n2cc3c(c2-c2ccccc2Br)c(=O)n(C)c(=O)n3C)cc1N	.	.	.	.	.	.
CC(=O)Oc1ccc(C(=O)Nc2ccc(S(=O)(=O)N3CCOCC3)cc2)cc1	.	.	41	.	/	-90
CN(C)c1ccc(/C=C(/C#N)C(=O)NCc2ccccc2)o1	43	.	.	102	.	.
c1ccc(Cc2nnc3sc(-c4ccncc4)nn23)cc1	.	.	.	.	.	-33
COc1ccc(OCC(=O)N2c3ccc(C)cc3C3CN(C)CCC32)cc1 (centres undefined)	.	.	.	.	.	.
CCN(CC(=O)NCc1cccs1)C(=O)/C=C/c1cc(OC)ccc1OC	.	.	.	.	/	-67
COc1ccc(Br)c(C(=O)Nc2cc3c(cc2N2CCOCC2)n(C)c(=O)n3C)c1	.	.	.	.	.	.
Cc1cccc(-n2ncc3c(NCc4ccccc4)ncnc32)c1	.	.	.	.	.	-89.3
COc1ccc(NC(=S)Nc2cccc(C(F)(F)F)c2)c(C)c1	.	.	.	.	.	/
CCOC(=O)Cc1csc(NC(=O)c2cccc(OC)c2)n1	.	.	.	.	.	.
CN(C(=O)COC(=O)c1cccnc1Nc1ccccc1F)C1CCS(=O)(=O)C1 (centres undefined)	.	.	.	.	.	-31
Cc1ccc(Nc2c(-c3c[nH]c4ccccc34)nc3ccccn23)cc1	.	.	.	.	.	.
COc1ccc(OCc2cc(C(=O)NCc3nc(C)cs3)no2)c(Cl)c1	.	.	.	.	/	-35
O=[N+]([O-])c1ccc(-c2nc(Nc3cccc(O)c3)c3ccccc3n2)cc1	.	.	.	.	/	-33
SMILES	TRHR ag	D1 potentiator	TRHR enhancer	D1 ag	Epigenetic derep	D1 antagonist
N#Cc1ccc2[nH]c(CO)c(-c3ccccc3)c2c1	.	.	.	.	/	-40
CCC(C)C(NC(=O)c1ccccc1NC(=O)c1ccc(OC)cc1)C(=O)NCCCn1ccnc1 (centres undefined)	.	.	39.4	.	/	.
Cc1ccccc1CNC(=O)c1ccc2nc(C(C)C)oc2c1	.	.	.	.	.	.
c1ccc(Cc2nnc3sc(-c4cccnc4)nn23)cc1	.	.	.	.	.	.
Cc1cccc(NC(=O)C2(c3ccccc3)CC2(Cl)Cl)c1 (centres undefined)	.	.	.	.	.	-64
CCc1nc(-c2ccccc2)cc(=O)[nH]1	.	.	.	.	.	.
CCC(C(=O)NCCc1ccccc1)n1nc(C)c2sc3ccccc3c2c1=O (centres undefined)	.	.	.	.	.	.
